A selection: hits, their analogues and other compounds. The true share with any hit is near 5.2%.
TrxR1 substrate – rat thioredoxin reductase 1 substrate activity | purified TrxR1 substrate turnover, NADPH consumption readout | Potency, µM (top dose mostly 114 µM), inactives show at the highest dose activity change, negative = substrate turnover | hit rate 0.01% among 390,000 | AID 588456; also: nearly all actives have a fitted effect of over 50% in size
Target sequence (O89049 whole entry, looked up): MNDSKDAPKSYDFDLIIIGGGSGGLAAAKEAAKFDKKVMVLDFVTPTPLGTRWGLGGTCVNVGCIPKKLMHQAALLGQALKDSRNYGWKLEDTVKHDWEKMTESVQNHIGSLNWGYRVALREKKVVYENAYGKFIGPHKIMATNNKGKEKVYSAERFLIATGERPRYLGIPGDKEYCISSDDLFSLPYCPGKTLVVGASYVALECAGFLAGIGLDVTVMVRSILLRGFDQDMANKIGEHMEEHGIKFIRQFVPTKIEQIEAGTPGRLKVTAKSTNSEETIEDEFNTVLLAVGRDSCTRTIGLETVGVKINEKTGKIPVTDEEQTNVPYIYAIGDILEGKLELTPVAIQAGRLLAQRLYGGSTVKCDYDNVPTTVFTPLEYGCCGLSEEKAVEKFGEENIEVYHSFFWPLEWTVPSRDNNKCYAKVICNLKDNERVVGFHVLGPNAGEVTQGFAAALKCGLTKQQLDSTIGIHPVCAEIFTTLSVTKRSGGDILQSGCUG
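Rat TrxR1, dispensed at 90 nM, was prereduced with 400 uM NADPH (final) for 5 min at ~22 deg C, then incubated with compound 15 min before 400 uM selenite. A first-read NADPH fluorescence drop versus no-compound background flagged substrates.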
VDR inh – inhibitors of human vitamin D receptor. VDR-SRC2-3 peptide fluorescence polarization, 2 h. Potency, µM, for inactives: max response, negative = inhibition, usual class: inhibitors. hit rate 0.93% among 400,000
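Fluorescence polarization assay measuring small-molecule disruption of VDR binding to the coregulator peptide SRC2-3. Compounds were pin-transferred (23 nl) into the reagent mix and incubated 2 h at room temperature before reading.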
mIDH1 inhibitor – inhibitors of human mutant IDH1 R132H; O75874; IDH1-R132H enzyme, NADPH consumption, diaphorase/resazurin fluorescence; Potency, µM (top dose mostly 76.6 µM), for inactives: top-dose activity change, negative = inhibition, hits mostly inhibitors; hit rate 0.093% among 390,000; also: nearly all actives have a fitted effect of over 65% in size
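IDH1-R132H (0.5 ug/mL dispensed) in pH 7.5 Tris buffer was preincubated 30 min with compound, then given a substrate mix of 0.016 mM NADPH and 2 mM alpha-KG for 80 min at room temperature; remaining NADPH was read by diaphorase/resazurin fluorescence.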
TrxR1 inh – rat TrxR1 inhibition. recombinant rTrxR1, NADPH fluorescence consumption, selenite substrate. Potency, µM (highest dose often 114 µM), inactives show at the top dose activity change, negative = inhibition, actives largely listed as inhibitors. hit rate 1% among 390,000. O89049; also: nearly all actives have a fitted effect of over 65% in size
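Rat TrxR1 (90 nM in the dispensed reagent) was pre-reduced with 400 uM NADPH for 5 min at room temperature, then incubated with compound for 15 min. After 400 uM selenite was added, NADPH fluorescence (Ex 340/Em 450 nm) was followed for 8 min.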
Sfp inh – inhibitors of Bacillus subtilis Sfp phosphopantetheinyl transferase; Biochemical Sfp PPTase activity, qHTS; Potency, µM, for inactives: largest response in the series, negative = inhibition, most hits filed as inhibitors; hit rate 3.5% among 310,000;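 also: the enzyme is Sfp with the accession as filed and its product quenches rhodamine fluorescence; 0% = enzyme reaction without inhibitor and -100% = no enzyme wells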
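With Hepes-Na pH 7.6 buffer containing 10 mM MgCl2, Sfp (15 nM) modified BHQ-2-YbbR (12.5 uM) using rhodamine-CoA (5 uM). Two reads 30 minutes apart at 525/598 nm yielded each well's rate.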
PLK1 PBD inh – blocks phosphopeptide binding to human PLK1 polo-box domain; Plk1 PBD binding of FITC phosphopeptide, fluorescence polarization; hit rate 2.8% among 360,000; Potency, µM, for inactives: max response, negative = inhibition, usual class: inhibitors; also: series mostly up to about 57 µM; nearly all actives have a fitted effect of over 65% in size
* marks the source's active call; other numbers are inactive results; ? = inconclusive; nt = no result given; [ ] = another dose, or the depositor's remark. Calls follow the shape of the dose curve; as a rule, active = well fitted curve in the direction sought with a large enough effect; inconclusive = small, poorly fitted or top-dose-only effect, or another doubt; inactive = no such curve, though single readings can be large; an effect the other way counts as inactive or inconclusive. Unless noted, % is scaled to controls: 0 for no effect and ±100 for the full control effect; potency is read from the fitted curve at half-maximal effect.

SMILES	TrxR1 substrate	VDR inh	mIDH1 inhibitor	TrxR1 inh	Sfp inh	PLK1 PBD inh
c1ccc(COc2ccc(OCCN3CCCCC3)cc2)cc1	-8%	14%	3%	-10%	50µM*	-2%
CC(C)(C)c1ccc(C(=O)CCCSC2=C(C#N)C(c3ccco3)C3=C(CCCC3=O)N2)cc1 (stereo not drawn)	0%[57.1 µM]	-13%	0%	-14%[57.1 µM]	50µM*	-18%
CN(C)c1nc(N(C)C)c2cnn(C)c2n1	13%	-3%	0%	17%[57.1 µM]	nt	2%
Cc1ccc2nsnc2c1NC(=S)NC(=O)c1ccco1	0%[57.1 µM]	-8%	4%	?	50µM*	?
CC(C)c1ccc(NC(=O)C(C)N(c2ccccc2)S(C)(=O)=O)cc1 (stereo not drawn)	-1%	5%	14%	7%	nt	nt
CCOC(=O)c1c(NC(=O)/C=C/C(=O)O)sc(C)c1-c1ccc(C(C)(C)C)cc1	-11%	20µM*	?	-13%	-12%	21µM*
CCOC(=O)c1c(NC(=O)c2c(C)noc2C)sc2c1CCCCC2	0%	1%	10%	11%	56µM*	-17%
CCCCSc1nc(O)c(C2OC(=O)c3c2ccc(OC)c3OC)c(=O)n1-c1ccccc1 (stereo not drawn)	-2%	-1%	4%	-9%	79µM*	-13%
COc1cc(/C=C/C(=O)O)ccc1O	-1%	1%	-2%	-8%	6%	-5%
Cc1noc(C)c1-c1ccc2ncnc(N3CCC(C(=O)O)CC3)c2c1	nt	5%	nt	nt	12%	nt
Cn1nnnc1SCC1=C(C(=O)O)N2C(=O)[C@@H](NC(=O)[C@H](O)c3ccccc3)[C@H]2SC1	3%	-25%	-1%	-13%	?	13µM*
C=CCNC(=O)/C(C#N)=C/c1c(C)nn(-c2ccccc2)c1Cl	-5%	?	-4%	-27%	79µM*	-17%
COc1ccc(OC)c2sc(NC(=O)C(C)C)nc12	2%[57.1 µM]	-5%	8%	-2%[57.1 µM]	-20%	-8%
CCN(CC(=O)Nc1c(C(=O)OC)[nH]c2ccc(C)cc12)c1ccc2c(c1)OCO2	-3%	-2%	5%	-9%	45µM*	-2%
Cc1ccccc1NC(=S)NC(C)CCc1ccccc1 (stereo not drawn)	5%[57.1 µM]	-8%	0%	-5%[57.1 µM]	21%	0%
O=S(=O)(O)c1ccc2c(N=Nc3ccc(S(=O)(=O)O)c4ccccc34)c(O)c(S(=O)(=O)O)cc2c1	34%	-3%	nt	71µM*	-23%	nt
CCCCN(C(=O)c1cc(-c2ccco2)nc2ccccc12)c1c(N)n(CCC)c(=O)[nH]c1=O	0%	-9%	10%	79µM*	nt	-21%
COc1cc2nc(N3CCCN(C)CC3)nc(NC3CCCCC3)c2cc1OC	28%	nt	nt	-13%	nt	nt
O=c1[nH]n(-c2ccccc2)c(=O)c2ccccc12	-8%	-15%	2%	-8%	-3%	-9%
C[N+]1(CC(=O)c2ccc(Br)cc2)CCOCC1	6%	nt	nt	23%	nt	nt
Cc1cc2cc(CNC(=O)c3cccs3)ccc2n1C	-1%	-14%	-3%	4%	45µM*	27µM*
O=c1ccc2ccc(OS(=O)(=O)O)cc2o1	nt	5%	nt	nt	5%	nt
CO[C@H]1OC[C@@]2(C)[C@@H]3C4=C(CN2C(=O)OC(C)(C)C)[C@H](C)[C@H](CO)[C@H](CO)[C@H]4CC[C@H]13	nt	nt	nt	nt	10%	nt
CC(=O)c1ccc(NCCC(=O)c2ccccc2)cc1	-9%	17%	1%	50µM*	15%	-15%
CC(=O)NCCNc1ncnc2ccc(-c3ccoc3)cc12	nt	40µM*	nt	nt	-10%	nt
SMILES	TrxR1 substrate	VDR inh	mIDH1 inhibitor	TrxR1 inh	Sfp inh	PLK1 PBD inh
NC(=O)C[C@H](NC(=O)Cc1ccc(O)cc1O)C(=O)O	nt	-6%	nt	nt	?	nt
O=[N+]([O-])c1ccc(O/N=[N+](\[O-])N2CCCCC2)c([N+](=O)[O-])c1	-11%	nt	nt	22µM*	nt	nt
COc1ccc2[nH]c(C)cc2c1	4%	nt	nt	25%	nt	nt
CS(=O)(=O)NCC(c1ccco1)N1CCN(c2ccccc2)CC1 (stereo not drawn)	-5%[57.1 µM]	-6%	4%	2%[57.1 µM]	nt	nt
O=C(O)c1ncn(Cc2ccc(Br)cc2)c1C(=O)O	0%	-6%	2%	5%	50µM*	1%
Cn1c(C(=O)NCCc2ccccc2)cc(=O)n(C)c1=O	12%	?	3%	11%[57.1 µM]	-2%	24µM*
CC1CCc2c(sc(NC(=O)CCCn3cnc([N+](=O)[O-])n3)c2C(N)=O)C1 (stereo not drawn)	0%	-14%	1%	3%	4%	-4%
COCC1CCN(Cc2cn[nH]c2-c2ccc(OC)cc2F)C1 (stereo not drawn)	3%[57.1 µM]	37%	8%	12%[57.1 µM]	0%	-7%
COc1cccc(NC(=O)/C=C/c2ccc([N+](=O)[O-])cc2)c1	0%	-2%	8%	-2%	50µM*	?
O=C(Nc1ccc(S(=O)(=O)Nc2nccs2)cc1)c1ccc(F)c(S(=O)(=O)N2CCOCC2)c1	3%	7%	4%	17%	17%	8%
CN(C)CC1CCC/C(=C\c2ccc(OC(=O)/C=C/c3ccc(Cl)c(Cl)c3)cc2)C1=O (stereo not drawn)	3%	?	8%	?	nt	-19%
CC(C)c1ccc(S(=O)(=O)Nc2ccc3oc4c(c3c2)C(=O)CC(C)(C)C4)cc1	-3%	8%	-6%	0%	nt	nt
CC(C)OCCCNC(=O)CN1CCN(Cc2ccccc2Cl)C1=O	9%[57.1 µM]	-24%	1%	15%[57.1 µM]	2%	3.4µM*
COc1cccc(/C=C/c2ccccn2)c1O	9%	-27%	7%	?	11%	27µM*
COc1cccc(C2=NOC(C(=O)Nc3ccccc3SC)C2)c1 (stereo not drawn)	-6%	-17%	2%	12%	-8%	30µM*
CC1(C(=O)Nc2ccc(Cl)c(Cl)c2)CCN1C(=O)CCC1CCCC1 (stereo not drawn)	nt	nt	nt	nt	nt	5%
C=CCOC(=O)/C(=C/c1ccco1)NC(=O)/C=C/c1ccccc1	-5%	-16%	7%	18µM*	14%	-10%
CC(=O)Nc1ccc(NC(=O)c2nc(S(=O)(=O)Cc3cccc(C)c3)ncc2Cl)cc1	3%	?	2%	10µM*	-3%	13µM*
CC(=O)Nc1cccc(NC(=O)CSc2ccc(-c3ccco3)nn2)c1	-4%	-6%	7%	56µM*	32µM*	?
COC(=O)/C=C/COc1ccccc1[N+](=O)[O-]	2%	?	17%	4%	3%	3.4µM*
COc1ccc(C(=O)n2nc(-c3cccnc3)nc2NCc2ccccc2)cc1OC	6%	12%	-12%	-2%	nt	nt

Screening results (PubChem BioAssay)
